# About 410 targets per protein were measured; listed, in parts, are those with the strongest signals and a random draw of the rest.
# B1: PX14343E-bfa-545-24-545 (Bacteroides fragilis) (protein)
# chain: LDRYPQEELSDGSFWKTPDDANKVVSDLYGYLSTWDQDNDINSDNATMGIKWAAGNVSKGIYDPADQGWSGDYANVRQCNLILSKIDEIPDYPEADKTKALGQVYFFRAYIYFNLIRSFGDVPYIDKPLDLKDMEGITRMPRAEVYEKIMADFDKAIAALPTEWGASDYGRVTKGAAMAMKARAALYYGNWDTAATEAKNVMDLGLYELYDKDNTGKYAELFWEKADGCDEFILVTQFNYPDKTHYLMGWECFPTKGWGGMNPTQSLVDAFEDSEGAPISKSKIYDPTDPFKNRDPRLEVDILHDGEEMYGVTIKVAPLASSGSTGINQHNDATETGYYGQKWLDPSLDPLSDGWNMGKDWVHIRYAEVLLTYAEAKNELQGLDPEAFDAVNQVRRRVGMPELQNTDPSKPTYCATQDDLRQRIRNEWRVEFCLEGGKRMWDIRRWGIAKDVLNAPFEGLKYKIVDNPNDPDKKVDGGKMCILYQGDPIILSGSRYSDNNYLFPVPQSEIDLNPALTQNPGY
# Assays:
# Test in all cases: glycan array binding signal (z-score within array); higher = stronger binding
# Details in all cases: glycan notation: IUPAC condensed, linker removed
# [1] = target: GlcNAc(a1-4)Gal(b1-4)GlcNAc(b1-3)Gal(b1-4)[Fuc(a1-3)]GlcNAc(b1-3)Gal(b1-4)[Fuc(a1-3)]GlcNAc
# Procedure, shortened: (§1)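 The binding signal is a Z-score computed within each array. Data were drawn from 3228 arrays in the Consortium for Functional Glycomics database, restricted to those with a known protein sequence. Scores were averaged over arrays of the same protein sequence at different concentrations or buffers, and over linkers, and negative values can be taken as non-binding.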
# [2] = target: GlcNAc(b1-2)[GlcNAc(b1-4)]Man(a1-3)[GlcNAc(b1-4)][GlcNAc(b1-2)[GlcNAc(b1-6)]Man(a1-6)]Man(b1-4)GlcNAc(b1-4)[Fuc(a1-6)]GlcNAc
# Procedure, shortened: as §1
# GlcNAc(b1-3)Fuc = target: GlcNAc(b1-3)Fuc
# Procedure, shortened: as §1
# [3] = target: GlcNAc(b1-3)Gal(b1-4)GlcNAc(b1-2)[GlcNAc(b1-3)Gal(b1-4)GlcNAc(b1-6)]Man(a1-6)[GlcNAc(b1-3)Gal(b1-4)GlcNAc(b1-2)Man(a1-3)]Man(b1-4)GlcNAc(b1-4)GlcNAc
# Procedure, shortened: as §1
# [4] = target: GlcNAc(b1-3)Gal(b1-4)GlcNAc(b1-3)[GlcNAc(b1-3)Gal(b1-4)GlcNAc(b1-3)]GalNAc
# Procedure, shortened: as §1
# Man(a1-2)Man(a1-3)Man = target: Man(a1-2)Man(a1-3)Man
# Procedure, shortened: as §1
# Neu5Ac(a2-3)Gal = target: Neu5Ac(a2-3)Gal
# Procedure, shortened: as §1
# [5] = target: Neu5Ac(a2-3)Gal(b1-3)GalNAc(b1-4)[Neu5Ac(a2-3)]Gal(b1-4)Glc
# Procedure, shortened: as §1
# [6] = target: Neu5Ac(a2-3)Gal(b1-3)GalNAc(b1-4)[Neu5Ac(a2-8)Neu5Ac(a2-3)]Gal(b1-4)Glc
# Procedure, shortened: as §1
# [7] = target: Neu5Ac(a2-3)Gal(b1-3)[Neu5Ac(a2-6)]GlcNAc(b1-3)[Fuc(a1-3)[Gal(b1-4)]GlcNAc(b1-6)]Gal(b1-4)Glc
# Procedure, shortened: as §1
# [8] = target: Neu5Ac(a2-3)Gal(b1-3)]Neu5Ac(a2-3)Gal(b1-4)]GlcNAc
# Procedure, shortened: as §1
# [9] = target: Neu5Ac(a2-3)Gal(b1-4)GlcNAc(b1-2)Man(a1-3)[GlcNAc(b1-4)][Neu5Ac(a2-3)Gal(b1-4)GlcNAc(b1-2)Man(a1-6)]Man(b1-4)GlcNAc(b1-4)GlcNAc
# Procedure, shortened: as §1
# [10] = target: Neu5Ac(a2-3)Gal(b1-4)GlcNAc(b1-3)[Neu5Ac(a2-3)Gal(b1-4)GlcNAc(b1-6)]GalNAc
# Procedure, shortened: as §1
# [11] = target: Neu5Ac(a2-3)Gal(b1-4)[Fuc(a1-3)]GlcNAc(b1-3)Gal(b1-4)GlcNAc
# Procedure, shortened: as §1
# [12] = target: Neu5Ac(a2-3)Gal(b1-4)[Fuc(a1-3)]GlcNAc(b1-6)[Neu5Ac(a2-3)Gal(b1-3)]GalNAc
# Procedure, shortened: as §1
# Neu5Ac(a2-6)Gal(b1-4)Glc = target: Neu5Ac(a2-6)Gal(b1-4)Glc
# Procedure, shortened: as §1
# [13] = target: Neu5Ac(a2-6)Gal(b1-4)GlcNAc(b1-2)Man
# Procedure, shortened: as §1
# [14] = target: Neu5Ac(a2-6)Gal(b1-4)GlcNAc(b1-2)Man(a1-6)[GlcNAc(b1-2)Man(a1-3)]Man(b1-4)GlcNAc(b1-4)GlcNAc
# Procedure, shortened: as §1
# [15] = target: Neu5Ac(a2-6)Gal(b1-4)GlcNAc(b1-3)Gal(b1-4)GlcNAc
# Procedure, shortened: as §1
# [16] = target: Neu5Ac(a2-6)Gal(b1-4)GlcNAc(b1-3)Gal(b1-4)GlcNAc(b1-3)[Neu5Ac(a2-6)Gal(b1-4)GlcNAc(b1-3)Gal(b1-4)GlcNAc(b1-6)]GalNAc
# Procedure, shortened: as §1
# [17] = target: Neu5Ac(a2-6)Gal(b1-4)GlcNAc(b1-3)[Neu5Ac(a2-6)Gal(b1-4)GlcNAc(b1-6)]GalNAc
# Procedure, shortened: as §1
# [18] = target: Neu5Ac(a2-6)Gal(b1-4)GlcNAc(b1-6)[Gal(b1-3)GlcNAc(b1-3)]Gal(b1-4)Glc
# Procedure, shortened: as §1
# [19] = target: Neu5Ac(a2-6)Gal(b1-4)GlcNAc(b1-6)[Gal(b1-3)]GalNAc
# Procedure, shortened: as §1
# [20] = target: Neu5Ac(a2-8)Neu5Ac(a2-8)Neu5Ac(a2-3)[Gal(b1-3)GalNAc(b1-4)]Gal(b1-4)Glc
# Procedure, shortened: as §1
binder,measurement,setting,value
B1,glycan array binding signal (z-score),[1],8.96
same,glycan array binding signal (z-score),[2],-0.534
same,glycan array binding signal (z-score),GlcNAc(b1-3)Fuc,-0.635
same,glycan array binding signal (z-score),[3],0.412
same,glycan array binding signal (z-score),[4],-0.23
same,glycan array binding signal (z-score),Man(a1-2)Man(a1-3)Man,-0.688
same,glycan array binding signal (z-score),Neu5Ac(a2-3)Gal,-0.082
same,glycan array binding signal (z-score),[5],-0.236
same,glycan array binding signal (z-score),[6],-0.153
same,glycan array binding signal (z-score),[7],0.395
same,glycan array binding signal (z-score),[8],-1.08
same,glycan array binding signal (z-score),[9],0.058
same,glycan array binding signal (z-score),[10],-0.912
same,glycan array binding signal (z-score),[11],-0.873
same,glycan array binding signal (z-score),[12],0.423
same,glycan array binding signal (z-score),Neu5Ac(a2-6)Gal(b1-4)Glc,-0.096
same,glycan array binding signal (z-score),[13],-0.34
same,glycan array binding signal (z-score),[14],0.074
same,glycan array binding signal (z-score),[15],-0.139
same,glycan array binding signal (z-score),[16],2.92
same,glycan array binding signal (z-score),[17],2.89
same,glycan array binding signal (z-score),[18],-0.484
same,glycan array binding signal (z-score),[19],-0.085
same,glycan array binding signal (z-score),[20],-0.399
